According to the supplement of paper PMC12632987:

T1: FBXL12, Q9NXK8
T1 chain: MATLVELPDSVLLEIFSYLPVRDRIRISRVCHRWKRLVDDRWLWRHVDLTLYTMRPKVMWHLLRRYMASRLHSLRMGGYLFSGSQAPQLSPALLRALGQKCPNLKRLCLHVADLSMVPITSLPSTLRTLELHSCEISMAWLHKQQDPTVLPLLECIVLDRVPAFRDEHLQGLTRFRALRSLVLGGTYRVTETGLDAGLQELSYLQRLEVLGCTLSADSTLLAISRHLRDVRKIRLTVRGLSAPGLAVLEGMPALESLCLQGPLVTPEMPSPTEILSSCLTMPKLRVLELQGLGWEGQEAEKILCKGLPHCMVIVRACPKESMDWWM

B1: FBXL12_hotspot_186_26 (protein)
chain: MDLQIRVTLSPDLETARSGLEYAVGLLESLVERGLLESARSLVRSLIEAARKLVKETKDPEVRAAVIEALRRVAEILAKRPELEESRRLVEEAIKELEEE
B2: FBXL12_hotspot_186_27 (protein)
chain: QQLEFRVVTRLDPEITRSTLDTAIGLVESLLERGLIEQAKSAAEAILEEIERTLAESDDPEIHAILAESLRRLAEVLSRDPRLAPLLERARELLARIEAR
B3: FBXL12_hotspot_186_28 (protein)
chain: SDLEVRVTLGEDLETTKSTLDYAVALAEALKARGLTGSLRSLARSFRESAIARLKKSDDPEIYDAILEAAEKLREVVADDPEAKAIIDEAIAEIKAIKAE
B4: FBXL12_hotspot_186_29 (protein)
chain: SDLQVRVRLGDDLETTRSTLEYAVALAAALKARGLTASLRSLARSVRESAIARLRASDDPEIYEAIRAALEALAAVVADDPEARAIVEEALAEVERLRAE
B5: FBXL12_hotspot_186_30 (protein)
chain: MDLEVRVGLGEDLETTKSTLDYAVALAEALAARGLTASLVSLARSVRESAIEVLKKTKDEEIYEAILEALKRMAEIVKDNPEALAIVEEAIKEVEKLKKE
B6: FBXL12_hotspot_186_31 (protein)
chain: KDLQVRVRLGLDLETTRSTLRYAVALAEALKARGLTASLRSLARSLRESAIEVLKKTKDEEIYEAILEALEELAKVVADDPEALAIVKEAIEEVERLKEE
B7: FBXL12_hotspot_186_32 (protein)
chain: MELRVSLSASMSVEQMRANAEIAVAIVEGLAERGLWEDLDAAARSLAASLRAAVERLQRPEAAAVAAEALERLAEIVARALEEHPENERLAATLAEIRAA
B8: FBXL12_hotspot_186_33 (protein)
chain: MELRVSLSADMTPEQMRANAEIAVAIVAGLAERGRVEDLVAAARSLAASLRAAVARLQRPEVAAIAAEALARLAEIVAAAAARHPDNEDLRAALAELRAA
B9: FBXL12_hotspot_186_34 (protein)
chain: MELKITLSEDMSVEQMEAGLKLAVEILQGLRDRELLDDLVAAARSLLKSLKENVARIKKPEFKEVAKKALEEVAKIVKEAAERFPEVEELKEVAKELEEA
B10: FBXL12_hotspot_186_35 (protein)
chain: MKLRISFAPTDSPEQIRAGVDIAVAIVAGLAAAGRLEDFVEAVRSLLESLQANRARIQRPEHHAVFDAAIERLAALAAEVAAAHPDNAEVAAALARLKAA
B11: FBXL12_hotspot_186_36 (protein)
chain: MELRVRFGPDDSVEQMRAGVDIAVAIVEGLAEAGRLEDFVEAARSLLDSLEANAARIKDPAHRAVFAEAVARLLEIAERVAKAYPENEDIKEVAERLKAA
B12: FBXL12_hotspot_186_37 (protein)
chain: MLLRVSFSPDDSPAQIQAGVDIAVAIVEGLAERGRLEDFVEAARSLLESLRANAARIKRPEAQAVFDAAVARLAEIAEEVAERYPENEEIKELLEELREA
B13: FBXL12_hotspot_186_38 (protein)
chain: MELRIRFSPTMSVEQMRAGAQIAVDILRELARRGRWEDLVEAARSLLESLRAARARIRDPEFAEVAAEALERVAAILEEAAKRHPDDEAIHAALEEVKAA
B14: FBXL12_hotspot_186_39 (protein)
chain: MELRVRFSEDMSVEQMRAGLDIAVAILEGLAERGRIEDLVAAARSLLDSLEAGRARIKDPAFDEVVDDALRRIAAILERAAERYPDNEELRAALERVRAA
B15: FBXL12_hotspot_186_40 (protein)
chain: MELRVRFSPDMSVAQRRAGADIAVAILEGLAERGEIEELVEAARSLLDSLEAARARIQDPEFAAVAAAALARIAAILEEAAKRYPENEEIKEALARVKAA
B16: FBXL12_hotspot_186_41 (protein)
chain: MEVRVSVPADAPLEVVRSTMKYAVELAKELKERGELEALASLGKSLVKLRKELKKAGAPEEKLKAVDEAIKEVAKILEEALKEHPDNEELKKALEELKKA
B17: FBXL12_hotspot_20_42 (protein)
chain: MLRLRVGVSEDVEANRGSLLRAAELVEAFADRLAAEFPELAEVIARLRETARRAREAAARLPGLSPEEARALVREMSEEIAEVVEEASRAAEAARARRAA
B18: FBXL12_hotspot_20_43 (protein)
chain: MLLIRARLVGTREQMITTLRYAAAVVRALAERRRAANDATPEALALLEELARLYEEAAERLEAAPEEEWPAIRAATAAEQARLNERLEAELEAQERERAA
B19: FBXL12_hotspot_23_44 (protein)
chain: MRLLRISLVEKPPEELRAGALYQAEVAALAILEGWEVEIEAEHPEAVAAAHAIARALREVTGKEVKVSRPLKPEERPLAEELLPELIAAIRAAIAAHRAR
B20: FBXL12_hotspot_23_45 (protein)
chain: MRKLVITFAEAPDEEMVKATYYATKLALLAAEHGWEIVLRADNAVTGMAARIVAEAVEKRTGKKVEVIVKEDPSTKERAEKLAPKYEAAVEKAIAEVEAS
B21: FBXL12_hotspot_23_46 (protein)
chain: MRTLVIHLTEQSPEEMVKATYYATKLAYLAVKHGWEVVLRASDAVTAMAARIIAEEIERRTGKEVRVEAEERPETAEEAEELRPRFEEAVRKAIEEVEAE
B22: FBXL12_hotspot_23_47 (protein)
chain: MRTLVLSTFGTAPEDREASLEYAARLIVAAGRHGWRVVVVLEDRSSLELAATIAAMAKLVVGAEVVVKTDAEEELRELMERNRERAAELVAAAEAALAAE
B23: FBXL12_hotspot_23_48 (protein)
chain: MRTLVLSTRGVAPEDREAAARYAAEMIVAAGRAGWRVRVVLQDRESLELAALIAAMARLVTGAEVVVLTDAAEELERLMEERREEARRLVEEARARLDAE
B24: FBXL12_hotspot_23_49 (protein)
chain: MRTLRIHLVSRDPEQNRAAARYAAELATRAVLHGWRVVLSGDDRRTVAAAHAVARVVEEVTGKEVEVTEPLHPEEEPLAEELAEELRPVVEAAKAAELAA
B25: FBXL12_hotspot_23_50 (protein)
chain: MRELVLGIGGRPPEEQRAGALRAAELAAAFRPVADRIVVRLGPGVDGAVAAALRRVLEEDYGAEVLSETPEEAVPPEEVEALVAELRAAAEAAEARRRAA
B26: FBXL12_hotspot_24_51 (protein)
chain: QTITLVVRADLDLDPRDSPEEKRARLRAAVEGFLGSVETGIALADLMAARGRGAVDREAFEAAAAALLAAAEALGEADLAARVRAARARFLAAADRLEAA
B27: FBXL12_hotspot_28_52 (protein)
chain: MKVEVRVSGDPEQVAAQLLALLEAMTKIAKELAKELKKTKETDPSKVEEKRKEAEEAAEKIRSMVESILRQAESLSPEQQAQVRAAAEETFKALEELEKT
B28: FBXL12_hotspot_28_53 (protein)
chain: MKRTVIVRGEPEQVGQQILALLEAITEQAKALKAQLEANKNGDPAVLAELKEKLAKLESILESLKEEAERIRPQLSPELQARIDAAIEAAEKALKAAKAV
B29: FBXL12_hotspot_28_54 (protein)
chain: MKIEVKVSGPKEQVAQRILELLEALKQLVEELKKEYKEVKEKDPEKLPEFEKELEEKLEKIKSIAESLVKQAKELGEEAYKKAKEKAEEVKKAIEELKKA
B30: FBXL12_hotspot_28_55 (protein)
chain: MKLEIRVRGPPEEVAKRILELVDAIVEVARQRKEELQRKVEEEGMPEEEARAELEENADRLLSALESLERNAESLPPELREEVLRRIREAREEIERIRKE
B31: FBXL12_hotspot_28_56 (protein)
chain: AKRTVIVKGPPEQRAELMLKLAKAILEKSKELYKELKKVKDKDEEKVKELLEKLEKLADLAKSLLENAKKTLPKEYEEVVKEIEKLTKEVEKILKEAKKL
B32: FBXL12_hotspot_105_2 (protein)
chain: MARVRVGSTGPRALPLTVAGLAFAIYRGDEEEAERLRREAEALIAKRPAAEELRRLLEEAVALARALRAAAEAGDAAAAAAAAARLAAVIDELARLVEAE

Target: T1, FBXL12, Q9NXK8
Test: median log2 fold change of GCK-ALFA target abundance (FLAG IP / Myc IP barcode read proportion) (log2 ratio); each designed protein is fused to an ALFA-tag nanobody in HEK293 cells to bring the named protein to FLAG-tagged glucokinase (GCK); Myc marks an untargeted standard; higher = target protein stabilised (more abundant)
Settings: target protein: 3xFLAG-MCP-GCK-ALFA reporter; HEK293 landing pad (RPLP)
Protocol: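 LABEL-seq trans screen in HEK293 landing-pad cells. Each de novo designed 100-aa effector handle, binding the indicated effector (E3 ligase, DUB or autophagy protein), is fused to a constant NbALFA target handle and induced with 2 ug/mL doxycycline. A FLAG-MCP-GCK-ALFA target and a Myc-MCP standard reporter were transfected, and after 48 h circRNA barcodes were recovered by anti-FLAG and anti-Myc IP and sequenced. The value is the median across barcodes (at least 3 per design) of log2(FLAG/Myc read-proportion ratio), with the two transfection replicates pooled. Negative values mean degradation and positive values mean stabilisation of the target.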

Binder	median log2 fold change
B1	0.196
B2	0.108
B3	0.157
B4	-0.229
B5	0.1
B6	-0.132
B7	0.127
B8	0.143
B9	0.294
B10	0.0482
B11	0.111
B12	0.172
B13	-0.00819
B14	0.222
B15	0.165
B16	0.34

Binder	median log2 fold change
B17	0.115
B18	-0.466
B19	0.0454
B20	-0.506
B21	-0.32
B22	-0.0403
B23	-0.469
B24	-0.0469
B25	0.248
B26	0.0803
B27	-0.0427
B28	0.0582
B29	-0.418
B30	0.147
B31	-0.777
B32	-0.835
